The source of these data is PubChem BioAssay.

A short description of assay [1]: small molecules captured by biotinylated probe aFSTL3 – biochemical, small-molecule microarray, fluorescence 635/667, stem cell growth factor project, primary screen (AID 1064).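 Further: measures binding of the biotinylated anti-FSTL3 antibody to printed compounds.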 To be noted: higher = more signal.
Assay [2] in a line: binders from COS7 lysate, DM2A8 probe, primary screen, torsin A project, cell lysate, small-molecule microarray, fluorescence 635/667 (AID 1065). The note with it: higher = more signal, COS7 lysate expressing mutant human TOR1A.
The nature of assay [3]: small molecules captured by biotinylated probe aFGF2 – biochemical, small-molecule microarray, fluorescence 635/667, stem cell growth factor project, primary screen (AID 1067).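 Further: measures binding of biotinylated aFGF2 protein to printed compounds on slides; z-score merges feature fluorescence and signal-to-noise across triplicate slides.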 The note with it: higher = more signal.
Assay [4] can be described thus: small molecules captured by biotinylated probe aFGF10 – biochemical, small-molecule microarray, fluorescence 635/667, stem cell growth factor project, primary screen (AID 1071).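 Further: score merges 667 nm spot intensity and signal to noise from triplicate slides.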 The note with it: higher = more signal.
The target in assay [5] is Neurogenic locus notch homolog protein 2 (Homo sapiens) (UniProt Q04721). Description: small molecules binding Notch2 protein – biochemical, small-molecule microarray, 635 nm fluorescence, stem cell growth factors, primary screen (AID 1073). The note with it: higher = more signal.
Sequence of Neurogenic locus notch homolog protein 2 (Homo sapiens) (Q04721 whole entry, looked up, canonical isoform): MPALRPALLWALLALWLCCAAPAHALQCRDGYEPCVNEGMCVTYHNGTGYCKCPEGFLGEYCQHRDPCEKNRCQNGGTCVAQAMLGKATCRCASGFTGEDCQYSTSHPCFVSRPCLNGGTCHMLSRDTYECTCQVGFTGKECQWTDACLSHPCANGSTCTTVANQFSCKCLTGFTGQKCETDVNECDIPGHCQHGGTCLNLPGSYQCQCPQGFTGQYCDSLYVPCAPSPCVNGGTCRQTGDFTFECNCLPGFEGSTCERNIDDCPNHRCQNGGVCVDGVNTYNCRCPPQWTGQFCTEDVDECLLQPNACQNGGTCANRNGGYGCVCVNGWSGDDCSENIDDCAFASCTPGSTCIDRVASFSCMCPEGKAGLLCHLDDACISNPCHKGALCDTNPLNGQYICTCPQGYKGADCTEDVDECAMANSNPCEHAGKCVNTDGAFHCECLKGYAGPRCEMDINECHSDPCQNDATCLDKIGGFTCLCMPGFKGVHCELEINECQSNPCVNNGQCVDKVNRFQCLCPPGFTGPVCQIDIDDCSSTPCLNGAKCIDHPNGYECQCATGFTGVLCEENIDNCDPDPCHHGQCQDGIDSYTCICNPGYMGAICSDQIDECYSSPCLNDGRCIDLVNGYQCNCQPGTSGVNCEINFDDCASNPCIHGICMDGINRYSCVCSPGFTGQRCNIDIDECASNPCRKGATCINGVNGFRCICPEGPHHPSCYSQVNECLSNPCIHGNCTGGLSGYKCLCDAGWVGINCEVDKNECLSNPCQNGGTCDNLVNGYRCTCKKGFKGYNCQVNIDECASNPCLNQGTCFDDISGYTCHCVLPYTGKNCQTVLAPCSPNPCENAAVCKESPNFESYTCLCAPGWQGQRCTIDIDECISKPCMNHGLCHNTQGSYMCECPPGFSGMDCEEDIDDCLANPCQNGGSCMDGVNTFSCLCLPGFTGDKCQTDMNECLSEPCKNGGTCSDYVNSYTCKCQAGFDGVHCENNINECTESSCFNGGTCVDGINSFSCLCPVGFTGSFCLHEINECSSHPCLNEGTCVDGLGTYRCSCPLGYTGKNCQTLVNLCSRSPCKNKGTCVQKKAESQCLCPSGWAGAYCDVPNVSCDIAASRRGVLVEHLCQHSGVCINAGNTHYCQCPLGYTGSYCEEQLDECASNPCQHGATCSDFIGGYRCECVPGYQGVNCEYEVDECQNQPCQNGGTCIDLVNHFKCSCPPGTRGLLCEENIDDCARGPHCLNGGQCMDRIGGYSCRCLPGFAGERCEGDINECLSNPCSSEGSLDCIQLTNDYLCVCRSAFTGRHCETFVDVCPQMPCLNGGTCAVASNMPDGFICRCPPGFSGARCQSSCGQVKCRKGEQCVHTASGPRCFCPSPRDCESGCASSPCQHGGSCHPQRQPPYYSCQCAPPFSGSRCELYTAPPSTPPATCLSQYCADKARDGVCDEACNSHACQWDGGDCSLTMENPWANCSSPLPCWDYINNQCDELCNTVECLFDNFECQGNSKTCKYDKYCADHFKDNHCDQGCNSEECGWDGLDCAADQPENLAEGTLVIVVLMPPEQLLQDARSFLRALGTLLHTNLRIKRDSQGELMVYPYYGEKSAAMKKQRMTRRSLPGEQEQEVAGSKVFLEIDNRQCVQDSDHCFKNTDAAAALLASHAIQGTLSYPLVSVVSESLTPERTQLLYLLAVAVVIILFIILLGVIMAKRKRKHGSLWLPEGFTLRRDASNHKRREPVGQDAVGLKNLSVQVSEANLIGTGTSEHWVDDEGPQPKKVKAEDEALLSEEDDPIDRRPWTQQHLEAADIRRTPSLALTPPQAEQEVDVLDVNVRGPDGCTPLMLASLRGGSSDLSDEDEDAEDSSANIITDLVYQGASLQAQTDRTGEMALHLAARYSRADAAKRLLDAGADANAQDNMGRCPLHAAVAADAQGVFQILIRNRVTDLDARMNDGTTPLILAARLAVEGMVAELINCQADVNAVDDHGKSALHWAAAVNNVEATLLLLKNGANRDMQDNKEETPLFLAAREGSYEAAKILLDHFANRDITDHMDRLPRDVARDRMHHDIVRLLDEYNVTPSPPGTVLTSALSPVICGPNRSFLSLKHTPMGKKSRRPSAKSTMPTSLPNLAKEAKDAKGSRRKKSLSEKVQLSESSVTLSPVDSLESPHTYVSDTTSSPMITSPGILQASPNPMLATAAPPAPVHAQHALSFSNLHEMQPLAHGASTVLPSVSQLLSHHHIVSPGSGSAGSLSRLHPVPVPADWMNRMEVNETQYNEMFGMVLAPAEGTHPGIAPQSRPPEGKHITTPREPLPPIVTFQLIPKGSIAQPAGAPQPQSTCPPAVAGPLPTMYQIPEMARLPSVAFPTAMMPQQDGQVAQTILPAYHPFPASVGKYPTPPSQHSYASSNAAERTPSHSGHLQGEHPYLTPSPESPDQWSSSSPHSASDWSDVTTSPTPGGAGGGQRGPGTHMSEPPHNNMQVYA
Assay [6] deals with Pro-neuregulin-1, membrane-bound isoform (Homo sapiens) (UniProt Q02297). Description: small molecules binding neuregulin-1 protein – biochemical, small-molecule microarray, fluorescence 635/667, psychiatric disease protein project, primary screen (AID 1075).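 Further: score combines 667 nm spot fluorescence with signal to noise.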 To be noted: NRG1 binding, 635 nm fluorescence, higher = more signal.
Sequence of Pro-neuregulin-1, membrane-bound isoform (Homo sapiens) (Q02297 whole entry, looked up, the tested form may be a part, canonical isoform): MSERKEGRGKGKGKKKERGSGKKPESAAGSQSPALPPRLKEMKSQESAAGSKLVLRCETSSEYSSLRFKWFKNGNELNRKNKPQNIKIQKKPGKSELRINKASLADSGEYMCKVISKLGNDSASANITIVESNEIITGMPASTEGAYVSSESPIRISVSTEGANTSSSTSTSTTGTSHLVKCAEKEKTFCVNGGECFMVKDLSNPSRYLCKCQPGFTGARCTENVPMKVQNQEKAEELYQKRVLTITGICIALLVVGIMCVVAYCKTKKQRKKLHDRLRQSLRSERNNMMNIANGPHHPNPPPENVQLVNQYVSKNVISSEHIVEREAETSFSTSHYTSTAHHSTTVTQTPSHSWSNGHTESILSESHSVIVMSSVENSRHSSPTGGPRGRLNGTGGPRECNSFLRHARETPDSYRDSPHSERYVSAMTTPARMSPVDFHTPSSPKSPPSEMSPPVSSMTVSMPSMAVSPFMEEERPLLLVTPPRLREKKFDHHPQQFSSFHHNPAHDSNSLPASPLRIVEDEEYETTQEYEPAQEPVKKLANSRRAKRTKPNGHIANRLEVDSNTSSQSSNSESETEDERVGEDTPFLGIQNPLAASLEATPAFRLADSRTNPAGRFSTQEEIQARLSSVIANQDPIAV
The test system of assay [7] is Neuregulin-1 EGF-like domain. Kind of assay: small molecules binding NRG1 EGF domain – biochemical, small-molecule microarray, 635 nm fluorescence, primary screen (AID 1081).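 Further: binding of the protein to compounds printed on small-molecule microarray slides.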 The note with it: higher = more signal.
The nature of assay [8]: FRG1 expression reporter modulators in myotubes – cell-based, C2C12 myotubes, firefly/Renilla luciferase, luminescence, FRG1 inhibition for FSHD, primary screen (AID 1084). To be noted: FRG1 promoter luciferase, higher = more signal, called active from +8 up or from −8 down.
Assay [9] is described as follows: small molecules captured by biotinylated probe aFST – biochemical, small-molecule microarray, fluorescence 635/667, stem cell growth factor project, primary screen (AID 1086).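 Further: score merges 667 nm fluorescence with signal-to-noise of each printed compound spot.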 To be noted: higher = more signal.
The nature of assay [10]: binders of probe aHhip on microarray, primary screen, stem cell growth factor project, biochemical, small-molecule microarray, fluorescence 635/667 (AID 1087).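 Further: score merges spot fluorescence at 667nm with spot signal to noise ratio.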 To be noted: higher = more signal.
The subject of assay [11] is PRMT1 (protein arginine N-methyltransferase 1). Description: small molecules binding arginine methyltransferase PRMT1 – biochemical, small-molecule microarray, 635 nm fluorescence, primary screen (AID 1088).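 Further: binding of Prmt1 protein to compounds spotted on small-molecule microarray slides.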 To be noted: higher = more signal.
Assay [12] can be described thus: growth effects on S. cerevisiae YJM789 – YJM789 clinical isolate, OD600, 24 h, basal, primary screen (AID 1089).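 Further: growth of clinical yeast isolate S. cerevisiae YJM 789 seeded 1000 cells per well; test concentration not given here.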 The note with it: higher = more signal, called active from +8 up or from −8 down.
Assay [13] can be described thus: S. pombe growth modifiers, basal conditions – strain 972, OD600, 24 h, no modulator, primary screen (AID 1090).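 Further: basal condition with compound alone and no growth modifier present; test concentration not given here.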 To be noted: S. pombe 972 growth, higher = more signal, called active from +8 up or from −8 down.
A short description of assay [14]: budding yeast growth modifiers under rapamycin – strain BY4716, OD600, 96 h, primary screen (AID 1091). Further: test concentration not given here. To be noted: S. cerevisiae BY4716 + rapamycin, higher = more signal, called active from +8 up or from −8 down.
Assay [15] concerns the target Torsin-1A-interacting protein 2 (Homo sapiens) (UniProt Q8NFQ8). Description: small molecules binding lysate-expressed LULL1 – cell lysate, human LULL1 lysate, 635/667 nm fluorescence, primary screen (AID 1092).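 Further: probe is lysate of COS7 cells overexpressing human LULL1; score merges per-feature 667 nm fluorescence with signal-to-noise.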 The note with it: small-molecule microarray, hLULL1 lysate binding, 635 nm fluorescence; higher = more signal.
Assay [16] in a line: optical density change of DRC41 E. coli – strain DRC41, OD650, 24 h, E. coli filamentation project, primary screen (AID 1093).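 Further: MC1000 strain lacking acrAB efflux and sulA so SOS filamentation is blocked; test concentration not given here.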 The note with it: E. coli DRC41 growth, higher = more signal, called active from +8 up or from −8 down.
Assay [17] is described as follows: probe aLefty2 binding to arrayed compounds – biochemical, biotinylated probe, 635/667 nm fluorescence, primary screen (AID 1094).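 Further: score merges spot fluorescence near 667 nm with spot signal-to-noise ratio.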 The note with it: small-molecule microarray, higher = more signal.
Assay [18] concerns Noggin (protein binding on small-molecule microarray). Kind of assay: small molecules binding Noggin protein – biochemical, 635/667 nm fluorescence, primary screen (AID 1095).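 Further: score merges 667 nm feature fluorescence with signal to noise over triplicate slides.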 The note with it: 635 nm fluorescence, higher = more signal.
Assay [19] concerns the target Neurogenic locus notch homolog protein 3 (Homo sapiens) (UniProt Q9UM47). Kind of assay: small molecules binding NOTCH3 protein – biochemical, 635/667 nm fluorescence, primary screen (AID 1096). To be noted: small-molecule microarray, 635 nm fluorescence, higher = more signal.
The nature of assay [20]: probe aEGFR binding to arrayed compounds – biochemical, biotinylated probe, 635/667 nm fluorescence, primary screen (AID 1097).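 Further: probe is a biotinylated anti-EGFR antibody binding compounds printed on slides; score combines fluorescence near 667 nm and signal to noise of each spot.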 To be noted: small-molecule microarray, higher = more signal.

Calls of active or inactive are those of the source.

Sequence of Torsin-1A-interacting protein 2 (Homo sapiens) (Q8NFQ8 whole entry, looked up): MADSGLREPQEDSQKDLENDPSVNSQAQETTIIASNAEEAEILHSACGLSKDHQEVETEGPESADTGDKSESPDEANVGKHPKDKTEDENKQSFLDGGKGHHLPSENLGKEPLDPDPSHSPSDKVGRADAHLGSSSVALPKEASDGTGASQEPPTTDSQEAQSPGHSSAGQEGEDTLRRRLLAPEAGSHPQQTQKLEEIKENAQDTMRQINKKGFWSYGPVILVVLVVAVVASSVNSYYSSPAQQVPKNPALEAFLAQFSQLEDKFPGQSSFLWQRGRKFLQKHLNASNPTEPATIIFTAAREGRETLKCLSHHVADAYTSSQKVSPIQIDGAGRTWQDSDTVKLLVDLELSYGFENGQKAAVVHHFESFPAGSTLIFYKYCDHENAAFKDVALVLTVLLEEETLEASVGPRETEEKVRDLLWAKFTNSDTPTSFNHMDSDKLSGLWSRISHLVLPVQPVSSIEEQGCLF

In the case of `CO[C@]12C=C(Br)[C@@H](C[C@@H]1c1ccccc1)[C@@]1(CO1)C2=O`, the composite z-score in [1] is -0.407; in assay [2], 0.215; in assay [3], -0.0336; in [4], 0.229; in assay [5] it was 0.308; in assay [6], -0.115. The composite z-score was -0.356 in assay [7]; 0.0254 in assay [9]; 0.0274 in assay [10]; -0.167 in [11]; -0.132 in assay [15]; -0.2 in assay [17]. The composite z-score in assay [18] was 0.706; in assay [19], 0.243; in [20], -0.14. The z-score in assay [8] is -0.358 (inactive); in [12], -0.0474 (inactive); in assay [13], -4.38 (inactive); in assay [14], -0.208 (inactive); in assay [16], 2.43 (inactive).

`COc1ccc([Si](C)(C)[C@H]2[C@H](CCO)O[C@@]3(C(=O)N(Cc4ccc(N5CCCCC5=O)cc4)c4ccccc43)[C@@H]2C)cc1`: the composite z-score in [1] was 0.0352; in assay [2], 0.959; in [3], -0.0747; in [4] it was -0.0971; in assay [5], 0.308; in [6], 1.46. For the same molecule, the composite z-score in assay [7] was 1.05; in [9], 0.172; in assay [10], -0.0994; in [11], 1.54; in [15] it was 1.88; in assay [17], -0.116. Also, the composite z-score in assay [18] is 0.993; in assay [19], 1.07; in assay [20] it was -0.0288. For the same molecule, the z-score in assay [8] was -4.59 (inactive); in [12] it was -0.025 (inactive); in [13] it was -0.717 (inactive); in assay [14], 2.28 (inactive); in [16], 1.9 (inactive).

As to `COC(=O)[C@@]1(Cc2ccc(OC)cc2)[C@H]2c3cc(C(=O)N(C)C)n(Cc4ccc(C)c(F)c4F)c3C[C@H]2CN1C(=O)c1ccccc1`, the composite z-score in [1] came to 0.372; in assay [2], 0.251; in assay [3], 0.162; in assay [4], 0.315; in assay [5], 0.498; in assay [6], 0.57. The composite z-score was 0.964 in assay [7]; 0.588 in [9]; 0.21 in assay [10]; 0.223 in assay [11]; 2.84 in [15]; 0.146 in assay [17]. Further, the composite z-score is -0.268 in assay [18], 0.797 in [19] and -0.0972 in assay [20]. Besides, the z-score in assay [8] is 0.803 (inactive); in assay [12], 1.14 (inactive); in assay [13], 0.491 (inactive); in assay [14], 0.972 (inactive); in assay [16], -0.716 (inactive).

Take `C[C@@H]1CC[C@H]2C(=O)N3[C@@H](CC[C@@H](C)[C@@H]3c3cccc(N4CCOCC4)c3)C(=O)N2[C@H]1c1cccc(N2CCOCC2)c1`: the composite z-score in assay [1] is 0.0943; in [2], 0.378; in [3], -0.166; in assay [4], 0.616; in assay [5], 0.92; in [6] it was 0.414. The composite z-score in assay [7] is 1.1; in assay [9], 0.619; in [10], 1.3; in assay [11], 0.52; in assay [15], 0.44; in [17] it was -0.275. Further, the composite z-score in assay [18] was 0.252; in [19], 0.464; in assay [20], -0.012. Besides, the z-score is -0.531 (inactive) in assay [8]; 0.123 (inactive) in [12]; 0.132 (inactive) in assay [13]; 0.651 (inactive) in assay [14]; 0.593 (inactive) in assay [16].

For `Cc1ccc(S[C@]2(C(=O)NCCCN(C)C)CC(=O)N(C3CCCCC3)[C@@H]2c2ccc(CO)cc2I)cc1`, the composite z-score was 1.93 in assay [1]; -0.697 in assay [2]; -0.113 in [3]; -0.546 in [4]; -0.197 in assay [5]; 0.266 in [6]. Besides, the composite z-score is 0.942 in assay [7]; 0.235 in assay [9]; -0.0645 in assay [10]; -0.167 in assay [11]; 1.81 in assay [15]; 0.213 in assay [17]. Besides, the composite z-score in [18] was -0.553; in [19], -0.742; in assay [20] it was -0.257. Moreover, the z-score in assay [8] was -1.31 (inactive); in assay [12], 0.782 (inactive); in assay [13], -8.01 (active); in [14], -0.417 (inactive); in [16], -0.455 (inactive).
